The values below come from PubChem BioAssay AID602143 (Vanderbilt Specialized Chemistry Center, 2011).

The target in this experiment is Phospholipase D2 (Homo sapiens) (UniProt O14939). Nature of the experiment: cellular phospholipase D2 activity inhibition – cell-based, HEK293, single concentration (AID 602143).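 Note: tested at 200 nM.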 As to conditions: HEK293 cellular PLD2 activity, percent of control; hits give low values.

Molecules are shown by their SMILES. A number with no mark means an inactive call. Calls of active or inactive are those of the source. Cut-off read from the data, not from the text of the source: active = remaining activity below about 50%; inactive = the rest.

Sequence of Phospholipase D2 (Homo sapiens) (O14939 whole entry, looked up): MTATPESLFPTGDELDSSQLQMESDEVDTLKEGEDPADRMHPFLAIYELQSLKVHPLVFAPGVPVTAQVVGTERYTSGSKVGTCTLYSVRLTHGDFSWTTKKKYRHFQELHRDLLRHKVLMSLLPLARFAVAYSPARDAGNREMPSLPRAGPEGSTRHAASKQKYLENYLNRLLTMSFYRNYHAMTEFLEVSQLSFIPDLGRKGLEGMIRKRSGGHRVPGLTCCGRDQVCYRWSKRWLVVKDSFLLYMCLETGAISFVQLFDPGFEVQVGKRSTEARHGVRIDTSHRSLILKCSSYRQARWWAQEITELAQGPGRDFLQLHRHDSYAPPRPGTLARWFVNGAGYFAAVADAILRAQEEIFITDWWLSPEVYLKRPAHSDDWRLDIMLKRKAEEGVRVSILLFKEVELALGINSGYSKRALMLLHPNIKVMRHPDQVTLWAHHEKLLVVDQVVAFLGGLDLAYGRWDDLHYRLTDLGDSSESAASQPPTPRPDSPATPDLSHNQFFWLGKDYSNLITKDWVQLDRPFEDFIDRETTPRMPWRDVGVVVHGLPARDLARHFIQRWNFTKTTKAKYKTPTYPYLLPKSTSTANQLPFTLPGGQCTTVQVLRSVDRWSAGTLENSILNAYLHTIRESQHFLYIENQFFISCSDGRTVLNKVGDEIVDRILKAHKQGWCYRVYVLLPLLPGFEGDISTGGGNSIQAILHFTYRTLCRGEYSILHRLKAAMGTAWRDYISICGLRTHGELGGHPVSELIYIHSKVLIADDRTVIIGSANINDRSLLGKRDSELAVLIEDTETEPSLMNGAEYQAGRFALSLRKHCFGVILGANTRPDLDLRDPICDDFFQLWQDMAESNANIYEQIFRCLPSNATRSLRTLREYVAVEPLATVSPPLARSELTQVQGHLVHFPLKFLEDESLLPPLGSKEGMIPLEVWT
Sequence of Phospholipase D2 (Homo sapiens) (O14939 whole entry, looked up): as above

For the compound `O=C(NCCN1CCC2(CCc3ccccc32)CC1)c1ccc2ccccc2c1`, the remaining activity – broadly, the signal under treatment as a percentage of the control signal – is 124%.

In the case of `COc1cccc(N2CCN(CCNC(=O)c3ccc(C(F)(F)F)cc3)CC2)c1`, the remaining activity is 98.3%.

As for `C[C@H](CN1CCC2(CC1)CNCc1ccccc12)NC(=O)c1cnc2ccccc2c1`, the remaining activity is 100%.

For `O=c1[nH]c2ccccc2n1C1CCN(CCNS(=O)(=O)c2ccccc2Br)CC1`, the remaining activity was 75.8%.

With `O=C(NCCN1CCC(n2c(=O)[nH]c3ccccc32)CC1)NC(c1ccccc1)c1ccccc1`, the remaining activity is 123%.

As to `O=C(NCCN1CCC2(CC1)CNc1ccccc12)c1ccc2ccccc2c1`, the remaining activity was 61.8%.

For `O=c1[nH]c2ccccc2n1C1CCN(CCNS(=O)(=O)c2cccc(C(F)(F)F)c2)CC1`, the remaining activity was 61.1%.

With `C[C@@H](CN1CCC2(CC1)CCN(C)C2=O)NC(=O)c1cnc2ccccc2c1`, the remaining activity was 113%.

For the compound `O=C(NCCN1CCN(c2ccncc2)CC1)c1ccccc1-c1ccccc1`, the remaining activity was 83.2%.

With `O=C(NCCN1CCC(n2c(=O)[nH]c3ccccc32)CC1)Nc1cccc(OC(F)(F)F)c1`, the remaining activity is 111%.

As for `COc1ccc(S(=O)(=O)NCCN2CCC(n3c(=O)[nH]c4ccccc43)CC2)cc1`, the remaining activity was 127%.

In the case of `O=C1Cc2cc(CCN3CCN(c4nsc5ccccc45)CC3)c(Cl)cc2N1`, the remaining activity is 105%.

Take `C[C@@H](CN1CCC2(CC1)CN(S(C)(=O)=O)c1ccccc12)NC(=O)c1cnc2ccccc2c1`: the remaining activity is 136%.

As for `O=c1[nH]c2ccccc2n1C1CCN(CCNS(=O)(=O)c2cccc3cccnc23)CC1`, the remaining activity was 112%.

With `COc1cccc(N2CCN(CCNC(=O)c3ccc(F)cc3)CC2)c1`, the remaining activity is 100%.

Regarding `C[C@H](CN1CCC(n2c(=O)[nH]c3cc(Cl)ccc32)CC1)NC(=O)c1cc2ccccc2[nH]1`, the remaining activity is 25% (active).

As for `O=c1[nH]c2ccccc2n1C1CCN(CCNC(=S)Nc2ccccc2F)CC1`, the remaining activity was 87.4%.

For `O=C(NCCN1CCC2(CC1)CNCc1ccccc12)c1cnc2ccccc2c1`, the remaining activity was 97.1%.

With `COc1ccccc1NC(=S)NCCN1CCC(n2c(=O)[nH]c3ccccc32)CC1`, the remaining activity was 126%.

As to `O=C(NCCN1CCC(n2c(=O)[nH]c3ccccc32)CC1)c1cccc(F)n1`, the remaining activity was 74.5%.

For the compound `O=C(NCCN1CCC(C(=O)NCCc2ccccn2)CC1)c1ccc2ccccc2c1`, the remaining activity was 100%.

As for `O=c1[nH]c2ccccc2n1C1CCN(CCNC(=S)Nc2ccc(Cl)c(Cl)c2)CC1`, the remaining activity was 93.9%.

Regarding `COc1cccc(N2CCN(CCNC(=O)c3ccc(Cl)cc3)CC2)c1`, the remaining activity is 109%.

For the compound `O=C(C1C[C@@H]1c1ccccc1)N1CCC2(CC1)C(=O)NCN2c1ccccc1` (stereo not given in full), the remaining activity is 84%.

`O=C1c2ccccc2C(=O)N1CCCNCc1ccccn1`: the remaining activity was 116%.

For the compound `O=C1c2ccccc2C(=O)N1CCCN1CCC(c2nc3ccccc3[nH]2)CC1`, the remaining activity was 82.5%.

`O=C(NCCN1CCN(c2ccncc2)CC1)c1cc2ccccc2s1`: the remaining activity was 90.5%.

For `O=C(NCCN1CCC(n2c(=O)n(C(=O)c3ccc(Cl)cc3)c3ccccc32)CC1)c1ccc(Cl)cc1`, the remaining activity was 64.5%.

`O=C(NCCN1CCC2(CC1)CCN(c1ccccc1)C2=O)c1cnc2ccccc2c1`: the remaining activity is 42.3% (active).

For `COc1cccc(N2CCN(CCNC(=O)c3ccc(C)cc3)CC2)c1`, the remaining activity was 97.6%.

For the compound `O=C(NCCN1CCC(n2c(=O)[nH]c3ccccc32)CC1)c1cnccn1`, the remaining activity was 139%.

Regarding `O=C(NCCN1CCC(n2c(=O)[nH]c3cc(Cl)ccc32)CC1)c1ccc2ccccc2c1`, the remaining activity was 63.9%.

For the compound `C=CCCCCCCCCC(=O)NCCN1CCC(n2c(=O)[nH]c3ccccc32)CC1`, the remaining activity is 65.3%.

Consider `C[C@H](CN1CCC(n2nnc3ccccc32)CC1)NC(=O)c1cnc2ccccc2c1`, for which the remaining activity is 68.5%.

Consider `O=C1c2ccccc2C(=O)N1CCN1CCC(n2c(=O)[nH]c3cc(Cl)ccc32)CC1`, for which the remaining activity is 90.8%.

For `Cc1ccc(S(=O)(=O)NCCN2CCC(n3c(=O)[nH]c4ccccc43)CC2)cc1`, the remaining activity is 77.3%.

As to `CS(=O)(=O)N1CC2(CCN(CCNC(=O)c3ccc4ccccc4c3)CC2)c2ccccc21`, the remaining activity is 84.2%.

For `COc1cc(C(=O)NCCN2CCN(c3ccncc3)CC2)ccc1N`, the remaining activity was 130%.

For the compound `O=C(NCCN1CCC(n2nnc3ccccc32)CC1)C1CC1c1ccccc1` (stereo not given), the remaining activity is 78.1%.

In the case of `C[C@@H](CN1CCC2(CC1)CCN(C)C2=O)NC(=O)c1ccc2ccccc2c1`, the remaining activity is 135%.
